Holding throughout (experiment): DAPPL (digital affinity profiling via proximity ligation, sequencing); 10 mM Tris-HCl pH 7.5, 50 mM NaCl, 1 mM DTT, 4% glycerol, room temperature, 30 min; GST-TFs on glutathione beads, 16-mer random dsDNA library, 0.1% formaldehyde crosslink after washing; high values mean tight binding
Conditions in all cases: protein: recombinant; tags: N-terminal GST; dsDNA, one strand shown

Test [1] addresses T1, FLI1 (Homo sapiens, UniProt Q01543 1-452).
T1 sequence: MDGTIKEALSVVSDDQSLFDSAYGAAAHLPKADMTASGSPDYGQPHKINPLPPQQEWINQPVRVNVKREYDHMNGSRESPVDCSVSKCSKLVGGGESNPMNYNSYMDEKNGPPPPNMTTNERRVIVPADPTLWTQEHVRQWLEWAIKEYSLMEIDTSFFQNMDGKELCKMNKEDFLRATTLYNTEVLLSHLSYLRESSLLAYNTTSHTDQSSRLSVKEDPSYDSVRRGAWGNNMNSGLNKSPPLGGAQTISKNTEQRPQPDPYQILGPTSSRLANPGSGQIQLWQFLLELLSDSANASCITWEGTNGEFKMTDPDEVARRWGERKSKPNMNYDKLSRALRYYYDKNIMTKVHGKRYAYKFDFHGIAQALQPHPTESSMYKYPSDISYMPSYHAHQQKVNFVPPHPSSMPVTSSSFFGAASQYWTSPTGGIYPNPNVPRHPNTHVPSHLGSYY
In a few lines: (§1)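 Sequencing on an Illumina NextSeq500 followed washing, crosslinking with 0.1% formaldehyde, proximity ligation (BsaI/T4 ligase, 1 h, 37 °C) and PCR amplification of pools that had been incubated for 30 min at room temperature with 200 nmole of a random double-stranded 16-mer DNA library in Tris/NaCl/DTT/glycerol buffer. Each pool held DNA-barcoded human transcription factors, expressed in yeast as GST fusions and captured on glutathione beads, plus a tag-only sample. Binding signal is a hexamer's read frequency for a factor divided by its frequency in the tag-only sample.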

Test [2] deals with T2, ELK1 (Homo sapiens, UniProt P19419 1-428).
T2 sequence: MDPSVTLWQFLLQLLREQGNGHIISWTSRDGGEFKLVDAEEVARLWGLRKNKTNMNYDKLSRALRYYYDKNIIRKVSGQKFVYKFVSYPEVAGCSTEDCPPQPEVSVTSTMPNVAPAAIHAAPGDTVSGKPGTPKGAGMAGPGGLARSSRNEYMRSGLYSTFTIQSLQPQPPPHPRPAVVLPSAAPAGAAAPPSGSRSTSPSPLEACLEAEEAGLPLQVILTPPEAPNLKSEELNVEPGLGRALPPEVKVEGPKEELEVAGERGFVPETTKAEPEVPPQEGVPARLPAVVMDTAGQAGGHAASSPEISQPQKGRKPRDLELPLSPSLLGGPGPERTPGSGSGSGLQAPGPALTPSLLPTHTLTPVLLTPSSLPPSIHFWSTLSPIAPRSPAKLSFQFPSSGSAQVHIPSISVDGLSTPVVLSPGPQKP
In a few lines:
as §1

Test [3] addresses T3, GABPA (Homo sapiens, UniProt Q06546 1-454).
T3 sequence: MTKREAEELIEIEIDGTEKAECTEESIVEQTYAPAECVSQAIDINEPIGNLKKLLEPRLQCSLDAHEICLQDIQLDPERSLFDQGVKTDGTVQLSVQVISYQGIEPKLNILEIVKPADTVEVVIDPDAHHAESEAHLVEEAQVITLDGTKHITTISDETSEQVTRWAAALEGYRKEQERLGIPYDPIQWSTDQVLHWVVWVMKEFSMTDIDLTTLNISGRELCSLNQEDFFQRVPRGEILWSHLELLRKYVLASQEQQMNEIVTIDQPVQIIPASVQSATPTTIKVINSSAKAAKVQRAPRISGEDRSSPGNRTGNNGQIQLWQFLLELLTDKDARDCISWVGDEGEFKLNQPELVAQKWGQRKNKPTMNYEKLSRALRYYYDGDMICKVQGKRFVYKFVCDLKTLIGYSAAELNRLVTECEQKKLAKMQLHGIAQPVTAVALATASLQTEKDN
In a few lines: as §1

The target in test [4] is T4, ERG (Homo sapiens, UniProt P11308 1-479).
T4 sequence: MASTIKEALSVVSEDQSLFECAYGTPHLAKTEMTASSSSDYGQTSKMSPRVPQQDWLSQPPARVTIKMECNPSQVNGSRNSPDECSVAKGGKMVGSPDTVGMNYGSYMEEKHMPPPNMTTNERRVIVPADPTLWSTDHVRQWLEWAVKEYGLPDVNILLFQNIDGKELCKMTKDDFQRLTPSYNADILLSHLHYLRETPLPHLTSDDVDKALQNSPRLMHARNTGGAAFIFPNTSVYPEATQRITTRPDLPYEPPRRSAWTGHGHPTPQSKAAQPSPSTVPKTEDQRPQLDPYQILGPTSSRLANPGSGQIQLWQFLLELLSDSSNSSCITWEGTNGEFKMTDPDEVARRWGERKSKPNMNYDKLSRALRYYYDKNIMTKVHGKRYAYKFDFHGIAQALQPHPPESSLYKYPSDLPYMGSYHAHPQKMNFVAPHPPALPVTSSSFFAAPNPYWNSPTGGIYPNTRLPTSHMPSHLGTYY
In a few lines: as §1

Test [5] concerns the target ELF1 (Homo sapiens, UniProt P32519 1-619). In a few lines: as §1
The target in test [6] is T5, EHF (Homo sapiens, UniProt Q9NZC4 1-300).
T5 sequence: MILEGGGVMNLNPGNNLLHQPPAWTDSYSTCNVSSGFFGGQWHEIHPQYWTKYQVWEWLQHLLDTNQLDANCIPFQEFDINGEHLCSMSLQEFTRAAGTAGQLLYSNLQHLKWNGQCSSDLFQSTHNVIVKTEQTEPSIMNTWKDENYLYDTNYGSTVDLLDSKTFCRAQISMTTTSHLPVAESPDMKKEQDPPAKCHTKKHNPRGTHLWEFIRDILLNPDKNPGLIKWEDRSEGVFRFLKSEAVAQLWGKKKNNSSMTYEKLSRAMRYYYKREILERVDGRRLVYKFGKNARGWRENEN
In a few lines: as §1

Test [7] has as its target SPI1 (Homo sapiens, UniProt P17947 1-270). In a few lines:
as §1

For test [8], the target named is SPIB (Homo sapiens, UniProt Q01892 1-262). In a few lines: as §1
Chain of SPIB (Q01892 whole entry): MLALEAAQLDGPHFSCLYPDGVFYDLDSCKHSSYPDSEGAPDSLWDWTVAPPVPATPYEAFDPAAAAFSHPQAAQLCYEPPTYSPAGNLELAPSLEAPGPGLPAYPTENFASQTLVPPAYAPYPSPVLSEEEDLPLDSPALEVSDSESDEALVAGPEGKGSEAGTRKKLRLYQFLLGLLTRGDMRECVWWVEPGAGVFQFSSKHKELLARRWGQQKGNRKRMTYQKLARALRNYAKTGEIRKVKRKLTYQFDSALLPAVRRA
For test [9], the target named is T6, ELK3 (Homo sapiens, UniProt P41970 1-407).
T6 sequence: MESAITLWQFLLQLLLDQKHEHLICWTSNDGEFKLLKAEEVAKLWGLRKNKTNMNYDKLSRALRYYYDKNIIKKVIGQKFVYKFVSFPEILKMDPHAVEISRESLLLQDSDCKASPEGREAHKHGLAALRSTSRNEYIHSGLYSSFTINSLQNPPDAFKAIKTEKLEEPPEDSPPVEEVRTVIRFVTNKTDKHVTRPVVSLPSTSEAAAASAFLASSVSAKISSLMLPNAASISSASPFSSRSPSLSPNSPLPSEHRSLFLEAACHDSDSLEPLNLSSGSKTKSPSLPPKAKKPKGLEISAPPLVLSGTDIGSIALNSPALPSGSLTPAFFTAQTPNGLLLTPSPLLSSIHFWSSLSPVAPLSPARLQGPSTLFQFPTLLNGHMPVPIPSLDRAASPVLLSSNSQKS
In a few lines: as §1

The target in test [10] is T7, FEV (Homo sapiens, UniProt Q99581 1-238).
T7 sequence: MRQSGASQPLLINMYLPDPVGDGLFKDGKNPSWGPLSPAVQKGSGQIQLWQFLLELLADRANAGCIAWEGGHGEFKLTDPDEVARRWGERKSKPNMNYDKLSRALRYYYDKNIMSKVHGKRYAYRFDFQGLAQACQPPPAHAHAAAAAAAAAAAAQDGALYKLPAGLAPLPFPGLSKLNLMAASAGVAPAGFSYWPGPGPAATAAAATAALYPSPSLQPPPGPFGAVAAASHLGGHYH
In a few lines:
as §1

Test [11] deals with ETV5 (Homo sapiens, UniProt P41161 1-510). In a few lines: as §1
Chain of ETV5 (P41161 whole entry): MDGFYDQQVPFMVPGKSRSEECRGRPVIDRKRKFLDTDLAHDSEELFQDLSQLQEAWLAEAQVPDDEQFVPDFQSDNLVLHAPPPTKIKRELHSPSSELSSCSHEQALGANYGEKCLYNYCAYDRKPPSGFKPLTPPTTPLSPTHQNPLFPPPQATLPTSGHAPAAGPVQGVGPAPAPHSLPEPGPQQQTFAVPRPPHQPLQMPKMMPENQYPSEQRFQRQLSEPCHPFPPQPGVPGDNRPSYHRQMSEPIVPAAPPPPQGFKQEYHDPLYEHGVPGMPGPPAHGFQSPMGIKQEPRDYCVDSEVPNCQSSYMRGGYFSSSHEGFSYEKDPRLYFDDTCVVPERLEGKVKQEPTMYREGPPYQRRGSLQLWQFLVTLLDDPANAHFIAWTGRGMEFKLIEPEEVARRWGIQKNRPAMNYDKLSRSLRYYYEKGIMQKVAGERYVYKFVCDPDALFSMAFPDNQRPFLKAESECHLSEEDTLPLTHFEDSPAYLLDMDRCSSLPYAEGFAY
In test [12] the target is T8, SPIC (Homo sapiens, UniProt Q8N5J4 1-248).
T8 sequence: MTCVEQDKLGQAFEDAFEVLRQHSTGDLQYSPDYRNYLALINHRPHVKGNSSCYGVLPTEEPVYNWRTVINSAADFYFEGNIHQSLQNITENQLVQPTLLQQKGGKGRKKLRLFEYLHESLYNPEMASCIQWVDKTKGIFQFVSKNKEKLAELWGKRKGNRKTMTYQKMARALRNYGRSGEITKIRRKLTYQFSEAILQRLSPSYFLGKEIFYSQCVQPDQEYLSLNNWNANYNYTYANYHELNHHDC
In a few lines: as §1

For test [13], the target named is ELF4 (Homo sapiens, UniProt Q99607 1-663). In a few lines:
as §1

The target in test [14] is ETV1 (Homo sapiens, UniProt P50549 1-477). In a few lines: as §1
Chain of ETV1 (P50549 whole entry): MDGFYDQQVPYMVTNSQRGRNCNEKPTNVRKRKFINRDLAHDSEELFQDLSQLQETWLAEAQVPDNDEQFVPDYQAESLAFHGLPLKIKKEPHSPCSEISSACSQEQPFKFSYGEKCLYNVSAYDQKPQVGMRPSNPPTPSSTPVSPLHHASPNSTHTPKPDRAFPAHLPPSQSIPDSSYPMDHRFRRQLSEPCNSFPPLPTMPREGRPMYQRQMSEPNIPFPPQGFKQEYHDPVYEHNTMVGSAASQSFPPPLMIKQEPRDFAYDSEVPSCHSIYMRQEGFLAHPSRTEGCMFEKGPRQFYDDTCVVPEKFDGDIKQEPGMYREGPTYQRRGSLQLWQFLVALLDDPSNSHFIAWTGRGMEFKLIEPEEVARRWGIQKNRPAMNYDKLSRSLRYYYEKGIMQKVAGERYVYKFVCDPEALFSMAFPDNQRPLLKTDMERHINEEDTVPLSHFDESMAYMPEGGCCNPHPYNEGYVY
In test [15] the target is T9, ERF (Homo sapiens, UniProt P50548 1-548).
T9 sequence: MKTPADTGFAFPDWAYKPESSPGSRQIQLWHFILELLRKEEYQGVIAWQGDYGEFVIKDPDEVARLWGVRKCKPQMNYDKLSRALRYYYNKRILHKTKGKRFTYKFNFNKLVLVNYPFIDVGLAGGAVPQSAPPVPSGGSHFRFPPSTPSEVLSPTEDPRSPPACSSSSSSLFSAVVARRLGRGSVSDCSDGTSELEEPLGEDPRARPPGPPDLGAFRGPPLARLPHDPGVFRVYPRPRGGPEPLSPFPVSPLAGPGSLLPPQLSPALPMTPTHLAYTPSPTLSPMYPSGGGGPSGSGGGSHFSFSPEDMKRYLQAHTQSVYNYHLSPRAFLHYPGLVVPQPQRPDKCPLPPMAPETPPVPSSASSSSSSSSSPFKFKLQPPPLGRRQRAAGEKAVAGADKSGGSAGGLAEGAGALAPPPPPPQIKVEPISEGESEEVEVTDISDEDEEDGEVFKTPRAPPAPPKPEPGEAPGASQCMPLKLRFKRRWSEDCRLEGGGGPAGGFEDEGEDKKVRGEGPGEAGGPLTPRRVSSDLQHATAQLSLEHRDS
In a few lines:
as §1

The target in test [16] is T10, ETV3L (Homo sapiens, UniProt Q6ZN32 1-361).
T10 sequence: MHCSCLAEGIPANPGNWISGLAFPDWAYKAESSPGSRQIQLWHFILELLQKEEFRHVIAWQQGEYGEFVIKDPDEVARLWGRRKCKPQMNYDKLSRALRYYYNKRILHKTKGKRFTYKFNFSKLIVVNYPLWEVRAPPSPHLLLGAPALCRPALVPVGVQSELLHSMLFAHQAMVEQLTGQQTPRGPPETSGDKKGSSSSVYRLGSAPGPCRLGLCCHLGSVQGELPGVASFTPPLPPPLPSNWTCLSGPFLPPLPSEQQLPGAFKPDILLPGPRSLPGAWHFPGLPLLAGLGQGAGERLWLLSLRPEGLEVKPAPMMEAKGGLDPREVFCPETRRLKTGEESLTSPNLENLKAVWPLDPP
In a few lines: as §1

Test [17] deals with T11, ETS2 (Homo sapiens, UniProt P15036 1-469).
T11 sequence: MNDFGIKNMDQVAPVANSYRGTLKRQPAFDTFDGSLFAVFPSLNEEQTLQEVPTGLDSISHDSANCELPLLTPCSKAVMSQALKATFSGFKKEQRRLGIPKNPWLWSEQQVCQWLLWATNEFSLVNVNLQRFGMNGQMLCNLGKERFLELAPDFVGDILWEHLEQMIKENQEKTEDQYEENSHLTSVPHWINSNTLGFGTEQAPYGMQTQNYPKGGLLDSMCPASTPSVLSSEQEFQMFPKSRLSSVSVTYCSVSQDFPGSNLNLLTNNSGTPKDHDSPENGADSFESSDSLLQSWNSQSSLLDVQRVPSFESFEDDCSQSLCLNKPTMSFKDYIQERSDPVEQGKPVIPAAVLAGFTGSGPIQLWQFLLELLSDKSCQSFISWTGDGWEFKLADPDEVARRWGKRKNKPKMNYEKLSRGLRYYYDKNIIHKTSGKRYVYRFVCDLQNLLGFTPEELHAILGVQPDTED
In a few lines:
as §1

The target of test [18] is T12, ETV3 (Homo sapiens, UniProt P41162-2 1-143).
T12 sequence: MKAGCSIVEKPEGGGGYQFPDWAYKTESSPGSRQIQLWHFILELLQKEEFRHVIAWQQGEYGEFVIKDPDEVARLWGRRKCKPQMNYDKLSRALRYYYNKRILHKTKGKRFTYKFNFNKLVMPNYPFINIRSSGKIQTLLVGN
In a few lines:
as §1

For test [19], the target named is ETV6 (Homo sapiens, UniProt P41212 1-452). In a few lines:
as §1

Chain of ETV6 (P41212 whole entry): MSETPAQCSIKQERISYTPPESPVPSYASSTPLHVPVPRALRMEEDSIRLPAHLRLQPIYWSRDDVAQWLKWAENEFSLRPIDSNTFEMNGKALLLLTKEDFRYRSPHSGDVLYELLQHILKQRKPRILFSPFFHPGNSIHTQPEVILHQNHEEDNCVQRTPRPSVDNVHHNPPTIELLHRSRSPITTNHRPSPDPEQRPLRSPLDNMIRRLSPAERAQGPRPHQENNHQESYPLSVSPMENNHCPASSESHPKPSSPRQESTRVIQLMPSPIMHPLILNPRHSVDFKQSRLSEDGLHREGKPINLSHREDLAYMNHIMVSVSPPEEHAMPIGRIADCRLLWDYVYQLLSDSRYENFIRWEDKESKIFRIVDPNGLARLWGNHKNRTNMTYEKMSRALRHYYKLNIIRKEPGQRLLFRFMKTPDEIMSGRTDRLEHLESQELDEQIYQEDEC
Chain of ELF1 (P32519 whole entry): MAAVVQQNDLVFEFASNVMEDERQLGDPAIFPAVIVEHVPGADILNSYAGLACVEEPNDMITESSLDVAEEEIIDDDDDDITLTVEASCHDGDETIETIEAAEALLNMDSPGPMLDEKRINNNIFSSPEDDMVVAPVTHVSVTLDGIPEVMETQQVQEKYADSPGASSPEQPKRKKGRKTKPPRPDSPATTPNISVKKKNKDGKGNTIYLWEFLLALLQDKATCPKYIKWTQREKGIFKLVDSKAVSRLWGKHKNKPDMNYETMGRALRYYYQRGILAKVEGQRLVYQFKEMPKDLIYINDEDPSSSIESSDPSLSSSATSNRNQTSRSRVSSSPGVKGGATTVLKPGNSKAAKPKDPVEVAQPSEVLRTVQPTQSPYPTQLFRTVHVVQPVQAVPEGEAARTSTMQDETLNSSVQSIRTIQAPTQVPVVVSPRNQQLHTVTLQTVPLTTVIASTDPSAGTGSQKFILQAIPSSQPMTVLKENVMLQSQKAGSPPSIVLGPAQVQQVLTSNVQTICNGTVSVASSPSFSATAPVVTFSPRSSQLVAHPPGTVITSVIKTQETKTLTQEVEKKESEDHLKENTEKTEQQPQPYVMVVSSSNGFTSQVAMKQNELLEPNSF
Chain of ELF4 (Q99607 whole entry): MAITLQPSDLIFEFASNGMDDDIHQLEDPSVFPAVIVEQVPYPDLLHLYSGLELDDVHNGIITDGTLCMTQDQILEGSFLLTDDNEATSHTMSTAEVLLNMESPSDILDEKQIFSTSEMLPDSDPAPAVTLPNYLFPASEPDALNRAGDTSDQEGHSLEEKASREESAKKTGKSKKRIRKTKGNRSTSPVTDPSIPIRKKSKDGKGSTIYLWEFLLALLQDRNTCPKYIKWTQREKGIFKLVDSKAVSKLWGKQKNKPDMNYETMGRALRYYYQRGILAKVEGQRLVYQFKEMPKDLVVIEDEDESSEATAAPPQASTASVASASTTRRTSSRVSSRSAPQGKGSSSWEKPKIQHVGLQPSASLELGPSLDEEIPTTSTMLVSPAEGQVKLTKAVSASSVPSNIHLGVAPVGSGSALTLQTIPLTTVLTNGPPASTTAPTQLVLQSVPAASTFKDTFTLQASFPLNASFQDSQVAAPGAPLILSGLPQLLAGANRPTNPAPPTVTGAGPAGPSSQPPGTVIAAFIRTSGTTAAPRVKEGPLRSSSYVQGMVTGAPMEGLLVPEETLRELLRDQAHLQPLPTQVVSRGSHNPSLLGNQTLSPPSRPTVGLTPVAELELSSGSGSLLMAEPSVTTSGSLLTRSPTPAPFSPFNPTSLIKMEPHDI

On to GCCCAC, for which the binding signal in test [1] is 1.09 fold enrichment (6-mer frequency, TF over GST control); in test [2], 1.18 fold enrichment (6-mer frequency, TF over GST control); in test [3], 1.06 fold enrichment (6-mer frequency, TF over GST control); in [4] it was 1.06 fold enrichment (6-mer frequency, TF over GST control); in test [5], 1.1 fold enrichment (6-mer frequency, TF over GST control); in test [6], 1.13 fold enrichment (6-mer frequency, TF over GST control). Further, the binding signal is 1.07 fold enrichment (6-mer frequency, TF over GST control) in [7]; 1.12 fold enrichment (6-mer frequency, TF over GST control) in [8]; 1.03 fold enrichment (6-mer frequency, TF over GST control) in test [9]; 1.12 fold enrichment (6-mer frequency, TF over GST control) in [10]; 1.16 fold enrichment (6-mer frequency, TF over GST control) in test [11]; 1.13 fold enrichment (6-mer frequency, TF over GST control) in [12]. For the same sequence, the binding signal in test [13] is 1.18 fold enrichment (6-mer frequency, TF over GST control); in test [14], 1 fold enrichment (6-mer frequency, TF over GST control); in [15] it was 1.09 fold enrichment (6-mer frequency, TF over GST control); in [16], 1.04 fold enrichment (6-mer frequency, TF over GST control); in test [17], 1.04 fold enrichment (6-mer frequency, TF over GST control); in test [18], 1.09 fold enrichment (6-mer frequency, TF over GST control). Also, the binding signal in test [19] is 1.05 fold enrichment (6-mer frequency, TF over GST control).
